# Measured values as given in PubChem BioAssay AID1159580 (chemical genetic matrix, 2015).
# “And” between values parts separate entries of the source, which are not always exact repeats. Equal values may be shown once. Hit rate of the full screen: of about 5,500 compounds, about 2,000 (36%) were called active. Not shown: some 18% with an inconclusive outcome. Some of the results follow. A number with no mark means an inactive call. Rule as the data show it: active = normalized growth mostly below about 0.91 (no sharp cut-off); inconclusive = no clear call, values can overlap the other calls; inactive = mostly above about 0.92.
# Assay: chemical genetic growth profiling, strain panel (AID 1159580);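 also: tested at 20 µM; growth read once vehicle control cultures reached saturation at 30 °C; 1 = growth at the plate median or of vehicle wells; lower values mean less growth of the strain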
# Settings: S. cerevisiae deletion strains, growth OD
smiles,measurement,setting,value
COc1cc2c(cc1OC)[C@@H]1C(=O)c3ccc4c(c3O[C@@H]1CO2)CC(C(C)C)O4 (some centres not stated),normalized growth,"locus YAL021C, strain ccr4, hits give low values",0.989
same,normalized growth,"locus YAL026C, strain drs2, hits give low values",0.969
same,normalized growth,"locus YAL030W, strain snc1, hits give low values",0.998
same,normalized growth,"locus YBL061C, strain skt5, hits give low values",1
same,normalized growth,"locus YBR009C, strain hhf1, hits give low values",0.938
same,normalized growth,"locus YBR021W, strain FUR4, hits give low values",0.993
same,normalized growth,"locus YBR023C, strain chs3, hits give low values",0.981
same,normalized growth,"locus YBR171W, strain sec66, hits give low values",0.974
same,normalized growth,"locus YBR229C, strain ROT2, hits give low values",0.994
same,normalized growth,"locus YBR231C, strain swc5, hits give low values",0.932
same,normalized growth,"locus YBR279W, strain paf1, hits give low values",0.982
same,normalized growth,"locus YCL011C, strain gbp2, hits give low values",0.991
same,normalized growth,"locus YCL016C, strain dcc1, hits give low values",0.984
same,normalized growth,"locus YCL029C, strain bik1, hits give low values",1.02
same,normalized growth,"locus YCL061C, strain MRC1, hits give low values",0.96
same,normalized growth,"locus YCL069W, strain vba3, hits give low values",0.99
same,normalized growth,"locus YCR088W, strain abp1, hits give low values",0.99
same,normalized growth,"locus YDL005C, strain med2, hits give low values",0.978
same,normalized growth,"locus YDL035C, strain GPR1, hits give low values",0.972
same,normalized growth,"locus YDL040C, strain nat1, hits give low values",0.985
same,normalized growth,"locus YDL074C, strain BRE1, hits give low values",0.952
same,normalized growth,"locus YDL101C, strain DUN1, hits give low values",0.982
same,normalized growth,"locus YDL185W, strain tfp1, hits give low values",1.01
same,normalized growth,"locus YDL192W, strain arf1, hits give low values",1.01
same,normalized growth,"locus YDR001C, strain nth1, hits give low values",0.987
same,normalized growth,"locus YDR069C, strain doa4, hits give low values",1
same,normalized growth,"locus YDR101C, strain arx1, hits give low values",0.998
same,normalized growth,"locus YDR137W, strain rgp1, hits give low values",0.89
same,normalized growth,"locus YDR150W, strain NUM1, hits give low values",1.01
same,normalized growth,"locus YDR159W, strain sac3, hits give low values",0.957
same,normalized growth,"locus YDR162C, strain NBP2, hits give low values",0.941
same,normalized growth,"locus YDR195W, strain ref2",0.982
same,normalized growth,"locus YDR297W, strain sur2, hits give low values",0.972
same,normalized growth,"locus YDR318W, strain mcm21, hits give low values",1
same,normalized growth,"locus YDR334W, strain swr1, hits give low values",0.99
same,normalized growth,"locus YDR335W, strain msn5, hits give low values",1.01
same,normalized growth,"locus YDR388W, hits give low values",1.01
same,normalized growth,"locus YDR392W, strain spt3, hits give low values",0.707 (active)
same,normalized growth,"locus YDR502C, strain sam2, hits give low values",0.998
same,normalized growth,"locus YEL003W, strain gim4, hits give low values",0.959
same,normalized growth,"locus YEL037C, strain rad23, hits give low values",0.999
same,normalized growth,"locus YEL061C, strain CIN8 (second series), hits give low values",0.99
same,normalized growth,"locus YEL061C, strain CIN8, hits give low values",1
same,normalized growth,"locus YER015W, strain faa2, hits give low values",0.965
same,normalized growth,"locus YER016W, strain bim1, hits give low values",0.984
same,normalized growth,"locus YER110C, hits give low values",1.01
same,normalized growth,"locus YER111C, strain swi4, hits give low values",1.01
same,normalized growth,"locus YER155C, strain BEM2 (second series), hits give low values",0.931
same,normalized growth,"locus YER155C, strain BEM2, hits give low values",1
same,normalized growth,"locus YER167W, strain BCK2, hits give low values",1
same,normalized growth,"locus YFR010W, strain ubp6, hits give low values",0.98
same,normalized growth,"locus YGL078C, strain dbp3, hits give low values",1.01
same,normalized growth,"locus YGL086W, strain mad1, hits give low values",0.985
same,normalized growth,"locus YGL167C, strain pmr1, hits give low values",0.987
same,normalized growth,"locus YGL173C, strain kem1, hits give low values",0.977
same,normalized growth,"locus YGL227W, strain vid30, hits give low values",0.975
same,normalized growth,"locus YGL240W, strain doc1, hits give low values",0.956
same,normalized growth,"locus YGL248W, strain PDE1, hits give low values",0.979
same,normalized growth,"locus YGL253W, strain hxk2, hits give low values",0.96
same,normalized growth,"locus YGR135W, strain pre9, hits give low values",1.02
same,normalized growth,"locus YGR252W, strain gcn5, hits give low values",0.895
same,normalized growth,"locus YHR013C, strain ard1, hits give low values",0.998
same,normalized growth,"locus YHR027C, strain rpn1, hits give low values",0.993
same,normalized growth,"locus YHR030C, strain SLT2, hits give low values",1.01 and 1.04
same,normalized growth,"locus YHR079C, strain IRE1 (second series), hits give low values",1.01
same,normalized growth,"locus YHR079C, strain IRE1, hits give low values",1.07
same,normalized growth,"locus YHR094C, strain hxt1, hits give low values",1.01
same,normalized growth,"locus YHR129C, strain ARP1, hits give low values",0.998
same,normalized growth,"locus YHR142W, strain chs7, hits give low values",0.986
same,normalized growth,"locus YHR200W, strain rpn10, hits give low values",1.02
same,normalized growth,"locus YIL066C, strain RNR3, hits give low values",0.945
same,normalized growth,"locus YIL073C, strain SPO22, hits give low values",1.03
same,normalized growth,"locus YIL125W, strain kgd1, hits give low values",0.989
same,normalized growth,"locus YIR030C, strain dcg1, hits give low values",1
same,normalized growth,"locus YJL092W, strain hpr5, hits give low values",0.994
same,normalized growth,"locus YJL095W, strain BCK1 (second series), hits give low values",0.98
same,normalized growth,"locus YJL095W, strain BCK1, hits give low values",0.944 and 1.04
same,normalized growth,"locus YJL115W, strain asf1, hits give low values",0.987
same,normalized growth,"locus YJL129C, strain trk1, hits give low values",0.92
same,normalized growth,"locus YJL134W, strain LCB3, hits give low values",1.01
same,normalized growth,"locus YJL154C, strain vps35, hits give low values",0.993
same,normalized growth,"locus YJL164C, strain tpk1, hits give low values",0.981
same,normalized growth,"locus YJL166W, strain qcr8, hits give low values",0.934
same,normalized growth,"locus YJL168C, strain set2, hits give low values",1.01
same,normalized growth,"locus YJL187C, strain SWE1 (second series), hits give low values",0.981
same,normalized growth,"locus YJR043C, strain POL32, hits give low values",0.976
same,normalized growth,"locus YJR066W, strain TOR1, hits give low values",0.987
